LmPK inh – qHTS Assay for Inhibitors of Leishmania Mexicana Pyruvate Kinase (LmPK); Potency, µM (series often up to 57.5 µM), most hits filed as inhibitors; purified LmPK, Kinase-Glo ATP luminescence, 1 h; 0.37% of 290,000 active; Q27686
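In 50 mM imidazole pH 7.2 with 7 mM MgCl2, LmPK (0.1 nM) turned over PEP (0.5 mM) and ADP (0.1 mM) for 1 h at room temperature. Luciferase read-out of ATP.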
TbPYK inhibitor – qHTS of Trypanosoma Brucei Inhibitors | pyruvate kinase (Trypanosoma brucei), Q57TT1 | TbPYK enzyme, Kinase-Glo Plus ATP luminescence, 45 min | Potency, µM (series often up to 76.8 µM), hits mostly inhibitors | 0.12% of 410,000 active | AID 624173, 2012; note: nearly all actives have a fitted effect of over 50% in size
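Luminescent Kinase-Glo Plus end-point after 45 min room-temperature reaction of T. brucei pyruvate kinase started with 130 uM ADP (final). Buffer TEA 50 mM pH 7.2 with KCl, MgCl2, BSA, Tween-20; titration-based qHTS with fitted concentration-effect curves.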
RE007 growth inh – qHTS Assay for Inhibitors of the HIV-1 protein Vpr. Potency, µM (doses to about 92.2 µM), actives largely listed as inhibitors. S. pombe RE007 Vpr strain, BacTiter-Glo ATP luminescence, 24 h. 0.21% of 360,000 active. AID 651644, 2012; active = well fitted falling curve with a large enough effect; inconclusive = small, poorly fitted or top-dose-only effect; inactive = no such curve, though single readings can be large or run the other way; note: nearly all actives have a fitted effect of over 50% in size
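Fission yeast strain RE007, carrying one chromosomally integrated HIV-1 vpr copy, was seeded at OD 0.01 in PMG+AL medium with 23 nL pinned compound. After 24 h at 30 °C and 99% humidity, viability was read by BacTiter-Glo luminescence.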
Giardia FBPA inh-1 – qHTS Assay for Inhibitors of Fructose-1,6-bisphosphate Aldolase from Giardia Lamblia | purified Giardia FBPA | 0.71% of 290,000 active | AID 2451, 2010 | A8B2U2 | Potency, µM (top dose mostly 59.6 µM), actives largely listed as inhibitors; note: nearly all actives have a fitted effect of over 55% in size
Target sequence (A8B2U2 whole entry, looked up): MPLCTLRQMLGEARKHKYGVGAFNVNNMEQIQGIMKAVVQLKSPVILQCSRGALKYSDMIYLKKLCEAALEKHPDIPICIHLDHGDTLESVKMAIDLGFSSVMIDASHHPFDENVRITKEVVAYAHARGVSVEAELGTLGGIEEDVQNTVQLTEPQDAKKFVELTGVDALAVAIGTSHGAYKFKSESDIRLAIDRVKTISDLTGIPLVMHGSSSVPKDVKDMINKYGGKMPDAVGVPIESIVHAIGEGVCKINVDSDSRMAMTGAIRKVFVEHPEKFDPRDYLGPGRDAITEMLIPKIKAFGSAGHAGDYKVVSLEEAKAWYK
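40 nM FBPA preincubated 10 min at RT with compound (up to 57.5 uM final), then substrate plus GAPDH/TPI/NAD/arsenate coupling and diaphorase/resazurin added. Fluorescence read after 20 min at RT, 525/598 nm.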
Giardia growth – qHTS Assay for Inhibitors of Fructose-1,6-bisphosphate Aldolase from Giardia Lamblia: Giardia lamblia growth inhibition; shares compounds with Giardia FBPA inh-1; Giardia lamblia trophozoite growth inhibition; Potency, µM (series often up to 57.5 µM), most hits filed as inhibitors; 5% of 1,500 active;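 note: trophozoites exposed to compound for 48 h at 37 °C; nearly all actives have a fitted effect of over 70% in size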
Mammalian tox – qHTS Assay for Inhibitors of Fructose-1,6-bisphosphate Aldolase from Giardia Lamblia: Mammalian cellular toxicity | 4% of 1,500 active | shares compounds with Giardia FBPA inh-1 | Potency, µM (titrated, usually from 57.5 µM), most hits filed as inhibitors | mammalian cell viability counter-screen, qHTS | AID 2786, 2010;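 note: Chinese hamster ovary cells used as mammalian cytotoxicity surrogate; viability measured as cellular ATP by luminescence; compound exposure lasted 48 h before reading; nearly all actives have a fitted effect of over 60% in size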
Giardia FBPA inh-2 – qHTS Assay for Inhibitors of Fructose-1,6-bisphosphate Aldolase from Giardia Lamblia: Primary screen confirmation; shares compounds with Giardia FBPA inh-1; purified Giardia aldolase enzyme activity, qHTS; Potency, µM (top dose mostly 57.5 µM), usual class: inhibitors; 5% of 1,500 active; AID 2787, 2010; note: nearly all actives have a fitted effect of over 45% in size
Rabbit aldolase – qHTS Assay for Inhibitors of Fructose-1,6-bisphosphate Aldolase from Giardia Lamblia: Rabbit FBPA Selectivity. shares compounds with Giardia FBPA inh-1. Rabbit muscle FBPA enzyme inhibition, selectivity counter-screen. AID 2794, 2010. 4% of 1,500 active. Potency, µM (series often up to 57.5 µM), most hits filed as inhibitors; note: nearly all actives have a fitted effect of over 60% in size
Target sequence (P00883 whole entry, looked up): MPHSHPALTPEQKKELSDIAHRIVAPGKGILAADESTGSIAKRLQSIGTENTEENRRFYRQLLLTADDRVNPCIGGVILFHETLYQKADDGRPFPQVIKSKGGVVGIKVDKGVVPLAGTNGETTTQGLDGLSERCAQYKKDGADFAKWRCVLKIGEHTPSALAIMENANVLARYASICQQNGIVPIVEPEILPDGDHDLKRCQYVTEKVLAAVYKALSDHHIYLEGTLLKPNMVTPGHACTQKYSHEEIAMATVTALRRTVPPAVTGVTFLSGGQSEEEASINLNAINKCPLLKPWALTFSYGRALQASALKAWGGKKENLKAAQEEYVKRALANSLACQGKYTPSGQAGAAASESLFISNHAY
GAPDH counter – qHTS Assay for Inhibitors of Fructose-1,6-bisphosphate Aldolase from Giardia Lamblia: Coupling assay counterscreen confirmation; Potency, µM (top dose mostly 57.5 µM), usual class: inhibitors; AID 2795, 2010; GAPDH coupling enzyme counterscreen, biochemical, qHTS; shares compounds with Giardia FBPA inh-1; 6% of 1,500 active; note: nearly all actives have a fitted effect of over 55% in size
A number is an active result; [ ] = dose if it differs, or a comment. Shown are actives, neighbours in structure and some others; about 0.95% of the full set was active somewhere. Unless noted, calls come from the whole dose curve; as a rule, active = well fitted curve in the direction sought with a large enough effect; inconclusive = small, poorly fitted or top-dose-only effect, or another doubt; inactive = no such curve, though single readings can be large; an effect the other way counts as inactive or inconclusive.

Results for Cc1cc2cc(C(c3nnnn3CC3CCCO3)N3CCCc4ccccc43)c(=O)[nH]c2cc1C (stereo not given) ?
LmPK inh: inactive; TbPYK inhibitor: inactive; RE007 growth inh: inactive; Giardia FBPA inh-1: 4µM; Giardia growth: inactive; Mammalian tox: inactive; Giardia FBPA inh-2: inactive; Rabbit aldolase: inactive; GAPDH counter: inactive

How did COc1ccc(N2C(=O)CC(N3CCN(c4ccccc4)CC3)C2=O)cc1 (stereo not given) do in these assays?
LmPK inh: inactive; TbPYK inhibitor: inactive; RE007 growth inh: inactive; Giardia FBPA inh-1: inactive

Results for C[C@H](N)C(=O)N1CCC(C(=O)N[C@@H](Cc2ccccc2)C(=O)Nc2ccc(F)cc2)CC1 ?
LmPK inh: inactive; TbPYK inhibitor: inactive; RE007 growth inh: inactive; Giardia FBPA inh-1: 16µM; Giardia growth: inactive; Mammalian tox: inactive; Giardia FBPA inh-2: inactive; Rabbit aldolase: inactive; GAPDH counter: inactive

How did Cc1cc(Cl)c(OCCOCCN2CCN(C)CC2)c(Br)c1 do in these assays?
LmPK inh: inactive; TbPYK inhibitor: inactive; RE007 growth inh: inactive; Giardia FBPA inh-1: 22µM; Giardia growth: inactive[10.4 µM]; Mammalian tox: inactive; Giardia FBPA inh-2: inactive; Rabbit aldolase: inactive; GAPDH counter: inactive

Results for NC(=O)NC(=O)CC1S/C(=N/N=C2\CSC(=O)N2)NC1=O (stereo not given) ?
LmPK inh: inactive; TbPYK inhibitor: inactive; RE007 growth inh: inactive; Giardia FBPA inh-1: 13µM; Giardia growth: inactive; Mammalian tox: inactive; Giardia FBPA inh-2: inactive; Rabbit aldolase: inactive; GAPDH counter: inactive

What do the screens show for `COc1cc(S(=O)(=O)NCCN2CCOCC2)ccc1-n1cnnn1`?
LmPK inh: inactive; TbPYK inhibitor: inactive; RE007 growth inh: inactive; Giardia FBPA inh-1: 17.7µM; Giardia growth: inactive[10.4 µM]; Mammalian tox: inactive; Giardia FBPA inh-2: inactive; Rabbit aldolase: inactive; GAPDH counter: inactive

What do the screens show for `Cc1cc(C)nc(N2N=C(C(F)(F)F)CC2=O)n1`?
LmPK inh: inactive; TbPYK inhibitor: inactive; RE007 growth inh: inactive; Giardia FBPA inh-1: 11µM; Giardia growth: inactive; Mammalian tox: inactive; Giardia FBPA inh-2: inactive; Rabbit aldolase: inactive; GAPDH counter: inactive

Results for O=C1CN(C(=O)Nc2ccccc2Cl)C(c2ccccc2)c2c(sc3c2CCCC3)N1 (stereo not given) ?
TbPYK inhibitor: inactive

What do the screens show for `Cc1cccc(N2C(=O)CC(Sc3ncn[nH]3)C2=O)c1` (stereo not given)?
LmPK inh: inactive; TbPYK inhibitor: inactive; RE007 growth inh: inconclusive; Giardia FBPA inh-1: 19.9µM; Giardia growth: inactive; Mammalian tox: inactive; Giardia FBPA inh-2: inactive; Rabbit aldolase: inactive; GAPDH counter: inactive

How did Cc1ccc(CNC(=O)CCCn2c(=O)c3ccccc3n(Cc3ccc(Cl)cc3)c2=O)cc1 do in these assays?
TbPYK inhibitor: inactive

How did O=C(O)c1ccc(-c2nnc(-c3ccc([N+](=O)[O-])cc3)o2)cc1 do in these assays?
LmPK inh: inactive; TbPYK inhibitor: inactive; RE007 growth inh: inactive; Giardia FBPA inh-1: inactive

How did O=C(Nc1ccc2nsnc2c1)N1CCCCCC1 do in these assays?
LmPK inh: inactive; TbPYK inhibitor: inactive; RE007 growth inh: inactive; Giardia FBPA inh-1: inactive

Results for CCC(=O)N/N=C/c1ccc(-c2ccc([N+](=O)[O-])cc2)o1 ?
LmPK inh: inactive; TbPYK inhibitor: inactive; RE007 growth inh: inactive; Giardia FBPA inh-1: inactive

What do the screens show for `CCNc1nc(C(=O)O)nc(N2CCOCC2)n1`?
LmPK inh: inactive; TbPYK inhibitor: inactive; RE007 growth inh: inactive; Giardia FBPA inh-1: 22µM; Giardia growth: inactive[10.4 µM]; Mammalian tox: inactive; Giardia FBPA inh-2: inactive; Rabbit aldolase: inactive; GAPDH counter: inactive

How did O=C(N/N=C/c1ccncc1)c1ccccn1 do in these assays?
LmPK inh: inactive; TbPYK inhibitor: inactive; RE007 growth inh: inactive; Giardia FBPA inh-1: inconclusive

Results for CCOc1ccc(NC(=S)NC(=O)c2cccnc2)c([N+](=O)[O-])c1 ?
LmPK inh: inactive; TbPYK inhibitor: inactive; RE007 growth inh: inactive; Giardia FBPA inh-1: 8.9µM; Giardia growth: 35µM; Mammalian tox: inactive; Giardia FBPA inh-2: inactive; Rabbit aldolase: inactive; GAPDH counter: inactive

Results for COc1ccc(C)cc1-n1[nH]nnc1=S ?
LmPK inh: inactive; TbPYK inhibitor: inactive; RE007 growth inh: inactive; Giardia FBPA inh-1: 14µM; Giardia growth: inactive; Mammalian tox: inactive; Giardia FBPA inh-2: inactive; Rabbit aldolase: inactive; GAPDH counter: inactive

Results for Cc1ccc(NC(=O)c2noc3c2CCC3)cc1C ?
LmPK inh: inactive; TbPYK inhibitor: inactive; RE007 growth inh: inactive; Giardia FBPA inh-1: inactive

What do the screens show for `CC(C)c1ccc(S(=O)(=O)/N=C2/C=C(Sc3ncn[nH]3)C(=O)c3ccccc32)cc1`?
LmPK inh: inconclusive; TbPYK inhibitor: 14µM; RE007 growth inh: inconclusive; Giardia FBPA inh-1: 0.45µM; Giardia growth: 7.1µM; Mammalian tox: 25µM; Giardia FBPA inh-2: 3.5µM; Rabbit aldolase: 16µM; GAPDH counter: 3.5µM

How did Cc1ccccc1/C=N/n1c(-c2ccccn2)n[nH]c1=S do in these assays?
LmPK inh: inactive; TbPYK inhibitor: inconclusive; RE007 growth inh: inactive; Giardia FBPA inh-1: 3.97µM; Giardia growth: inactive; Mammalian tox: inactive; Giardia FBPA inh-2: inactive; Rabbit aldolase: inactive; GAPDH counter: inactive

Results for O=C(CCCCn1c(=O)c2ccccc2n(CC(=O)Nc2ccc(F)cc2F)c1=O)NCc1ccccc1Cl ?
TbPYK inhibitor: inactive

Screening results: PubChem BioAssay, National Center for Advancing Translational Sciences (NCATS)
